From PubChem BioAssay (NCI)
This is part of a sample that, as a whole, favours compounds with a hit. Of some 83,000 tested, about 20% had one in any assay.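 Note: values are percent growth. 100 is the growth of untreated cells, values between 100 and 0 indicate rising inhibition; between -100 and 0 indicates cell death.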 Unmarked numbers belong to inactive results. Active and inactive are the calls of the source. The calls were made as follows: active = growth percent below 10; inactive = the rest.

Columns and labels:
Assay in all cases: NCI-60 one-dose screen, 48 h (100 = growth as untreated, 0 = no growth, -100 = all killed)
Conditions in all cases: 10 µM unless noted
SK-MEL-2 melanoma = tested on: SK-MEL-2 melanoma
EKVX NSCLC = tested on: EKVX NSCLC
SN12C renal = tested on: SN12C renal
UO-31 renal = tested on: UO-31 renal
TK-10 renal = tested on: TK-10 renal
ACHN renal = tested on: ACHN renal
CAKI-1 renal = tested on: CAKI-1 renal
A498 renal = tested on: A498 renal
CCRF-CEM leukemia = tested on: CCRF-CEM leukemia
MOLT-4 leukemia = tested on: MOLT-4 leukemia
SR leukemia = tested on: SR leukemia
RPMI-8226 leukemia = tested on: RPMI-8226 leukemia
OVCAR-8 ovarian = tested on: OVCAR-8 ovarian
OVCAR-5 ovarian = tested on: OVCAR-5 ovarian
OVCAR-4 ovarian = tested on: OVCAR-4 ovarian
SK-OV-3 ovarian = tested on: SK-OV-3 ovarian
IGROV1 ovarian = tested on: IGROV1 ovarian
OVCAR-3 ovarian = tested on: OVCAR-3 ovarian
HS 578T breast = tested on: HS 578T breast
NCI/ADR-RES ovarian = tested on: NCI/ADR-RES ovarian

| SMILES | growth (SK-MEL-2 melanoma) | growth (EKVX NSCLC) | growth (SN12C renal) | growth (UO-31 renal) | growth (TK-10 renal) | growth (ACHN renal) | growth (CAKI-1 renal) | growth (A498 renal) | growth (CCRF-CEM leukemia) | growth (MOLT-4 leukemia) | growth (SR leukemia) | growth (RPMI-8226 leukemia) | growth (OVCAR-8 ovarian) | growth (OVCAR-5 ovarian) | growth (OVCAR-4 ovarian) | growth (SK-OV-3 ovarian) | growth (IGROV1 ovarian) | growth (OVCAR-3 ovarian) | growth (HS 578T breast) | growth (NCI/ADR-RES ovarian) |
| --- | --- | --- | --- | --- | --- | --- | --- | --- | --- | --- | --- | --- | --- | --- | --- | --- | --- | --- | --- | --- |
| CNC(=O)c1cc(N2CCc3cc(NC(=O)Nc4ccc(Cl)c(C(F)(F)F)c4)ccc32)ccn1 | 88.5% | 55.1% | 65.2% | 68.4% | 86.6% | 38.1% | 53.9% | 80.3% | 48.4% | 35.6% | 45.8% | 33.6% | 62.8% | 106% | 55.9% | 86.6% | 57.8% | 51.9% | 44.8% | 55% |
| COc1cc2nc(Cl)nc(Nc3cccc(C4=Nc5c(N)nc(N)nc5NC(c5ccc6c(c5)OCO6)C4)c3)c2cc1OC (stereo not given) | 85.2% | 86.1% | 78.6% | 86% | 113% | 94% | 82.8% | 105% | 26.8% | 27% | 10.3% | 41.7% | 68.2% | 112% | 97% | 112% | 77.6% | 63.5% | 82.7% | 93.1% |
| O=C1Nc2ccccc2/C1=C/c1ccc(COCC2CO2)n1-c1ccc(O)cc1 (stereo not given) | 101% | 102% | 105% | 89.7% | 104% | 97% | 98.3% | 115% | 89.2% | 98.8% | 100% | 95.7% | 101% | 107% | 101% | 114% | 104% | 111% | 104% | 106% |
| NS(=O)(=O)c1ccc(Nc2nc(Nc3ccccc3)nc3nnc(SCC(=O)NC4CCCCC4)n23)cc1 | 106% | 103% | 100% | 80.8% | 104% | 99.1% | 83.7% | 97.2% | 101% | 101% | 97.7% | 105% | 99.8% | 105% | 108% | 105% | 95.5% | 119% | 102% | 112% |
| Cc1ccc(NC(=S)NNC(=S)Nc2ccc(C)cc2)cc1 | 109% | 94.5% | 98.1% | 89.9% | 109% | 105% | 102% | 84.1% | 95.6% | 97.5% | 90% | 104% | 105% | 104% | 100% | 111% | 103% | 127% | 110% | 104% |
| COc1ccccc1-n1cc(C#N)c(N)c1C(=O)c1ccc(C)cc1 | 79.1% | 89.1% | 91.1% | 90% | 102% | 101% | 78.5% | 74.9% | 85.6% | 83.1% | 49.4% | 99.7% | 95% | 103% | 103% | 93.5% | 84.6% | 94.6% | 85.6% | 60.2% |
| CN(Cc1ccccc1)S(=O)(=O)/N=C1\NC(=O)NC1=C(Cl)Cl | 87.8% | 86.2% | 18.4% | 93.3% | 44.1% | -90.8% (active) | 86.8% | 70.8% | -12.8% (active) | 10.3% | -0.359% (active) | -1.12% (active) | 93.9% | 11.9% | 91.8% | 110% | 3.38% (active) | -81.7% (active) | 96.7% | 81.5% |
| O=S(=O)(NCCCNc1nccc(-c2[nH]c(-c3ccccc3)nc2-c2ccc(Cl)c(O)c2)n1)c1ccc(Br)cc1 | -22.4% (active) | 44.2% | 37.5% | 36.8% | 66.6% | 24.2% | 33.6% | 65.4% | 21.5% | 22.8% | 15.3% | 22.1% | 33.3% | 72.2% | 46.6% | 68.4% | 36.8% | 24.1% | 63.2% | 42.6% |
| CCCCCc1ccc(S(=O)(=O)Nc2cccc(-c3csc(NC(=O)CN4CCN(C)CC4)n3)c2)cc1 | 100% | 89.2% | 90.6% | 75% | 115% | 91.8% | 78.5% | 82.9% | 27.2% | 20.8% | -4.74% (active) | 5.62% (active) | 95.9% | 105% | 81.4% | 90.6% | 83.8% | 75.3% | 82.1% | 93.1% |
| N=c1c2cc(-c3ccccc3)oc2ncn1/N=C/c1ccc(Cl)cc1 | 101% | 84.7% | 62.6% | 94% | 112% | 34.3% | 97.7% | 99.7% | 71.2% | 88.2% | 35.3% | 80.9% | 95.7% | 51.7% | 17.1% | 99.7% | 53.5% | 6.82% (active) | 81.7% | 49.6% |
| CCn1c(SCC(=O)Nc2cccc(C(=O)/C=C/c3ccc(Br)cc3)c2)nc2ccccc2c1=O | 106% | 96.5% | 92.7% | 71.9% | 104% | 102% | 90.7% | 87.3% | 75% | 98.3% | 74.3% | 5.53% (active) | 96.4% | 95.8% | 93% | 106% | 86.8% | 90.7% | 98.3% | 89.6% |
| Cc1ccc(-c2cc3nc(C(Cl)Cl)nc(-c4cccs4)n3n2)cc1 | 105% | 66.3% | 85.9% | 70.7% | 141% | 21% | 55.6% | 84.3% | 104% | 98.6% | 108% | 51.9% | 77.5% | 72.4% | 71% | 86.4% | 61.7% | 20.3% | 91% | 58.3% |
| COc1ccc(-c2nc3cccc(O)c3c(=O)n2Cc2ccccc2)cc1COc1ccc(NC(C)=O)cc1 | 86.8% [3 µM] | 79.5% [3 µM] | 62.3% [3 µM] | 74.2% [3 µM] | 69.4% [3 µM] | 36.2% [3 µM] | 57% [3 µM] | 70.5% [3 µM] | 41.6% [3 µM] | 15.4% [3 µM] | 27.5% [3 µM] | 44.5% [3 µM] | 49.3% [3 µM] | 64.2% [3 µM] | 83% [3 µM] | 67.2% [3 µM] | 41.6% [3 µM] | 66.9% [3 µM] | 63.8% [3 µM] | 51.1% [3 µM] |
| N/C(=N\C(N)=N\c1nc2ccccc2s1)c1ccc(C(F)(F)F)cc1 | 108% | 54.8% | 36.5% | -19.1% (active) | 102% | 27.8% | 80.2% | 70.9% | 54.7% | 68.6% | 9.02% (active) | 46.5% | 55.8% | 105% | 94.6% | 124% | 80.5% | 91.2% | 86.9% | 30.4% |
| CN(C)C(=O)c1cc(-c2ccc3ncnc(NCc4ccccc4)c3c2)cnc1N | 95.2% | 47.9% | 56.7% | 50.6% | 21.9% | 69.2% | 27.2% | -2.78% (active) | 88% | 96.8% | 89.3% | 50.5% | 97.3% | 62.9% | 80.7% | 110% | 34.2% | 85.1% | 81.8% | 104% |
